Results as given in PubChem BioAssay AID1259336 (Sattelle Laboratory, UCL Respiratory, Division of Medicine, …, 2017).
Unmarked numbers belong to inactive results. Activity calls are given as the source filed them. Rule as the data show it: active = log2 fold change growth below about -1.8; inactive = the rest.

assay: anthelmintic activity against nematode growth – whole organism, log2 fold change (AID 1259336);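 also: growth scored by imaging after five days at 20 °C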; conditions: C. elegans growth, anthelmintic screen; hits give low values

| SMILES | log2 fold change growth |
| --- | --- |
| CN1CCCC1CCO[C@](C)(c1ccccc1)c1ccc(Cl)cc1 (stereo partly drawn) | 0.213 |
| c1coc(CNc2nc(N3CCCCC3)nc3ccccc23)c1 | -0.141 |
| O=C(Nc1ccnc(-c2cccnc2)n1)c1cc(C(F)(F)F)cc(C(F)(F)F)c1 | 0.327 |
| O=C(NC1CC1)c1ccc(N2CCOc3ccc(Cl)cc32)s1 | -0.614 |
| NC[C@@H](c1cccs1)S(=O)(=O)c1ccccc1 | 0.289 |
| O=C(C1CCN(c2nnc(-n3cccc3)s2)CC1)N1CCC(Cc2ccccc2)CC1 | 0.102 |
| Cc1cc(Nc2ccc(C(F)(F)F)cc2)n2ccnc2n1 | 0.0805 |
| CC(=O)Nc1ccc(NC(=O)c2cc(-c3cc(Cl)ccc3O)n[nH]2)cc1 | 0.254 |
| O=C(COc1cccc(F)c1)Nc1nc(-c2ccccn2)cs1 | -0.223 |
| COc1ccc(Cl)cc1NC(=O)CN(C)C(=O)c1cnn(-c2ccccc2)n1 | -0.154 |
| Cc1nn(C)cc1[C@H](C)Nc1nncc(-c2ccc(C(F)(F)F)cc2)n1 | 0.429 |
| COc1cncc(-c2cncc(N3CCN(c4ccncc4)CC3)n2)c1 | -0.191 |
| CCOC(=O)c1cc(-c2csc(Nc3c(C)cc(C)cc3C)n2)on1 | -0.726 |
| COc1cccc(-n2nnnc2S(=O)(=O)Cc2ccccc2)c1 | 0.034 |
| O=C(Nc1nnc(-c2ccc(Cl)s2)o1)c1ccc(Cl)s1 | 0.518 |
| CCc1ccc(S(=O)(=O)Nc2cc(CN3CCN(CCC(C)C)CC3)ccc2C)cc1 | 0.554 |
| Cc1ccc(C(=O)Nc2ccc(S(=O)(=O)O)c3cc(S(=O)(=O)O)cc(S(=O)(=O)O)c23)cc1NC(=O)c1cccc(NC(=O)Nc2cccc(C(=O)Nc3cc(C(=O)Nc4ccc(S(=O)(=O)O)c5cc(S(=O)(=O)O)cc(S(=O)(=O)O)c45)ccc3C)c2)c1 | 0.211 |
| COc1cccc(-n2nnnc2S(C)(=O)=O)c1 | 0.157 |
| O=C(c1ccc(NCCO)cc1)C1C[C@H]1c1ccc(Cl)cc1 (stereo partly drawn) | -0.319 |

| SMILES | log2 fold change growth |
| --- | --- |
| COc1cc(-c2cc(-c3ccc(S(C)(=O)=O)cc3)cnc2N)ccc1O | -0.318 |
| NCCN(C(=O)c1ccc(Cl)cc1Cl)c1ccc(OCc2ccc(Cl)cc2)cc1 | -0.0401 |
| O=C(Nc1ccc(N2CCNCC2)cc1)c1ccn2ncc(-c3cccc(Cl)c3)c2n1 | -0.0705 |
| O=C(Nc1cccnc1)c1c(O)c2cccc3c2n(c1=O)CC3 | -4.81 (active) |
| CNc1snc(C)c1C(=O)NCCOc1ccc(OC)cc1 | -0.0598 |
| CC(C)NCC(=O)Nc1cccc(C(=O)Nc2cccc(C(F)(F)F)c2)c1 | 0.0022 |
| CC(=O)Oc1ccccc1C(=O)Nc1ncc([N+](=O)[O-])s1 | 0.253 |
| O=C(Nc1ccccc1)c1ccc(-c2cc3ccncc3cc2OC2CCNCC2)s1 | -0.0844 |
| CC[C@H](NC(=O)c1ccccc1NC(=O)c1ccc(C)cc1)C(=O)OC | 0.0874 |
| FC(F)(F)c1cc(NCCc2ccccc2)nc(-c2ccccn2)n1 | -0.968 |
| c1ccc(-c2cc(N3CCCCC3)c3ccccc3n2)nc1 | -1.36 |
| O=C(Nc1ccc(F)c(-c2nc3ncc(-c4ccccc4)cc3[nH]2)c1)N1CCCC1 | -5.81 (active) |
| CC(C)(C)c1cc(C(=O)N2CCN(c3nccnc3C#N)CC2)n(Cc2ccccc2)n1 | -0.0659 |
| CNCC[C@H](Oc1ccc(C(F)(F)F)cc1)c1ccccc1 | 0.102 |
| COc1ccc(C2=NN(C3CCCCCC3)C(=O)C2(C)C)cc1OCCCCOc1ccc(-c2nn[nH]n2)cc1 | -0.216 |
| CCCCS(=O)(=O)Nc1ccc2cnn(C)c2c1 | 0.414 |
| O=C(Nc1ccc(N2CCNCC2)nc1)c1oc(-c2ccccc2)nc1C(F)(F)F | -0.164 |
| O=C1COCc2ccc(Br)cc2N1Cc1ccc(C(F)(F)F)cc1 | -0.402 |
| C[C@@H]1[C@H](O)[C@@H](C)C=CC=CC=CC=CC=CC=CC=C[C@H](O[C@@H]2O[C@H](C)[C@@H](O)[C@H](N)[C@@H]2O)C[C@@H]2O[C@](O)(C[C@@H](O)C[C@@H](O)[C@H](O)CC[C@H](O)C[C@@H](O)CC(=O)O[C@H]1C)C[C@H](O)[C@H]2C(=O)O | 0.0153 |
